Results published in PubChem BioAssay (Tox21).
Where “and” joins values, the source holds several entries; their conditions need not be identical. Equal values may be shown once. Records with an inconclusive call do not appear. Entries that show only a call come without a potency. Calls of active or inactive are those of the source. Unless noted, the call rests on the fitted dose curve; in most records, active means well fitted curve in the direction sought with a large enough effect in the repeat runs; inconclusive means weak or mixed curves; inactive means no such curve, though single readings can be large; an effect the other way counts as inactive or inconclusive.

Tests used:
[1] = qHTS assay to identify small molecule antagonists of the sonic hedgehog signaling (Shh) pathway (AID 1259369; calls by dose curve; further: nearly all actives have a fitted effect of over 45% in size; further: potency means the concentration at half of the fitted maximal effect)
Outline: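 Antagonist mode: compound added to 3T3 Gli1-Luc cells followed by conditioned-medium stimulation, 24 h at 37 C, 5% CO2. Inhibition taken as loss of Gli1-driven luciferase luminescence.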

[2] = qHTS assay to identify small molecule agonists of the estrogen receptor beta (ER-beta) signaling pathway - cell viability counter screen (AID 1259380); further: nearly all actives have a fitted effect of over 30% in size; further: potency means the concentration at half of the fitted maximal effect
Outline: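 Cell viability counter screen: CellTiter-Glo luminescence (30 min, room temperature) measured in the same wells as the beta-lactamase readout, after 16 hr compound exposure at 37C of ER-beta-bla HEK293T cells in 2% charcoal-stripped FBS medium.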

[3] = qHTS assay to identify small molecule antagonists of the estrogen receptor beta (ER-beta) signaling pathway - cell viability counter screen (AID 1259382); further: series mostly up to about 92 µM; nearly all actives have a fitted effect of over 55% in size
Outline: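 Cytotoxicity was measured in the same wells by CellTiter-Glo luminescence after 30 min at room temperature. Cells were ER-beta-bla HEK293T in charcoal-stripped serum, given compound together with 1 nM E2 and incubated 16 h at 37C.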

[4] = target: Estrogen receptor (Homo sapiens) (UniProt P03372); test: qHTS assay to identify small molecule agonists of the estrogen receptor alpha (ER-alpha) signaling pathway in the presence of an antagonist (AID 1259383; calls by dose curve; further: top concentration of the series differs between compounds; nearly all actives have a fitted effect of over 15% in size)
Chain of Estrogen receptor (Homo sapiens) (P03372 whole entry, looked up): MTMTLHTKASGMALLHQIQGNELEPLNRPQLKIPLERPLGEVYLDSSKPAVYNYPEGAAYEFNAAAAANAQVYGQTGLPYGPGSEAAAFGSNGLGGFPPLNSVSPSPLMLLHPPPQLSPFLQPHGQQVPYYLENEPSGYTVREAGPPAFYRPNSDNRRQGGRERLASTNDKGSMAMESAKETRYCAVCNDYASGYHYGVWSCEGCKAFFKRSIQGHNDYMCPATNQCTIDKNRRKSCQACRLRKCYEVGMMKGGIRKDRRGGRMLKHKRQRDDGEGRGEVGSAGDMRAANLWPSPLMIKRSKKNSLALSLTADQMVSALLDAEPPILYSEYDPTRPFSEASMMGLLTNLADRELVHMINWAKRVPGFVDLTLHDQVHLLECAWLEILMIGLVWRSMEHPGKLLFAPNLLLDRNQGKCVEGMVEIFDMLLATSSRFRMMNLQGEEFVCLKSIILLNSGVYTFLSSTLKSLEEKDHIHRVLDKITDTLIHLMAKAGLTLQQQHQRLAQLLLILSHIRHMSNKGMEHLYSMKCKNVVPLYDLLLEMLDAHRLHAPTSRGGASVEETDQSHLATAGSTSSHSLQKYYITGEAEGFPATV
Outline: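 Agonist-mode confirmation run in the presence of 10.0nM (final) ICI-182,780 antagonist. The reporter was ERE-driven luciferase in VM7Luc4E2 cells, grown in charcoal-stripped serum. Cells were exposed to 15-concentration compound series for 22hr, then ONE-Glo luminescence was read.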

[5] = qHTS assay to identify small molecule agonists or antagonists of the thyroid stimulating hormone receptor (TSHR) signaling pathway - wild type cell line counter screen (AID 1259384; calls by dose curve)
Outline: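 Wild-type HEK293 cells were plated 18 h at 37 C/5% CO2, pin-dosed with compound plus Ro20-1724 medium, held 30 min at room temperature, then given cAMP-d2 and anti-cAMP-cryptate; fluorescence was read after 1 h. Fifteen concentrations, triplicate.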

[6] = target: Thyrotropin receptor (Homo sapiens) (UniProt P16473); test: qHTS assay to identify small molecule antagonists of the thyroid stimulating hormone receptor (TSHR) signaling pathway (AID 1259385; calls by dose curve; further: nearly all actives have a fitted effect of over 20% in size)
Chain of Thyrotropin receptor (Homo sapiens) (P16473 whole entry, looked up): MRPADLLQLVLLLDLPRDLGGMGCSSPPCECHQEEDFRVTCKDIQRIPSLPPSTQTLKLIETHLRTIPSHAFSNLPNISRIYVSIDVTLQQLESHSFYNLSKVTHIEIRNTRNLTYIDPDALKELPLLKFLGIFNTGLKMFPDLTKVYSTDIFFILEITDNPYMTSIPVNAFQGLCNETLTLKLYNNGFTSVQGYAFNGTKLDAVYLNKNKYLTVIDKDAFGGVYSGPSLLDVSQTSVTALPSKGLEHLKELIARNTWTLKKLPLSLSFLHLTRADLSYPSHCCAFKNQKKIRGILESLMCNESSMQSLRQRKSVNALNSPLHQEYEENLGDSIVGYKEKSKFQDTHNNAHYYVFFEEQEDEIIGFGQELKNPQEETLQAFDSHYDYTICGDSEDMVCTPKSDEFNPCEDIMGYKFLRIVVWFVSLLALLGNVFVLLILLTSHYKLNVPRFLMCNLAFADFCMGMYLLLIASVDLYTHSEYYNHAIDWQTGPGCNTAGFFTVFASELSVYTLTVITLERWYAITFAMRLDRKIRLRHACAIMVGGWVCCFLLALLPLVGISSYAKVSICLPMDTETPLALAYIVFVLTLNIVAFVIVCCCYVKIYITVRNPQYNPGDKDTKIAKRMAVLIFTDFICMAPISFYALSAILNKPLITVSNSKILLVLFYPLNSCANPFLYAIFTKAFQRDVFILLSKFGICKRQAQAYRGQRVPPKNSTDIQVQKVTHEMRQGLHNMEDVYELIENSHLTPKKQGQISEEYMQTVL
Outline: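 TSHR-HEK293 cells were plated and held 18 h at 37C/5% CO2, then given compound plus Ro20-1724 and stimulated with TSH at 1.5 ng/mL final. After 30 min at room temperature, cAMP was detected with cAMP-d2/anti-cAMP-cryptate (1 h) by fluorescence.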

[7] = target: Progesterone receptor (Homo sapiens) (UniProt P06401); test: qHTS assay to identify small molecule agonists of the progesterone receptor (PR) signaling pathway (AID 1346784; calls by dose curve; further: nearly all actives have a fitted effect of over 30% in size)
Chain of Progesterone receptor (Homo sapiens) (P06401 whole entry, looked up): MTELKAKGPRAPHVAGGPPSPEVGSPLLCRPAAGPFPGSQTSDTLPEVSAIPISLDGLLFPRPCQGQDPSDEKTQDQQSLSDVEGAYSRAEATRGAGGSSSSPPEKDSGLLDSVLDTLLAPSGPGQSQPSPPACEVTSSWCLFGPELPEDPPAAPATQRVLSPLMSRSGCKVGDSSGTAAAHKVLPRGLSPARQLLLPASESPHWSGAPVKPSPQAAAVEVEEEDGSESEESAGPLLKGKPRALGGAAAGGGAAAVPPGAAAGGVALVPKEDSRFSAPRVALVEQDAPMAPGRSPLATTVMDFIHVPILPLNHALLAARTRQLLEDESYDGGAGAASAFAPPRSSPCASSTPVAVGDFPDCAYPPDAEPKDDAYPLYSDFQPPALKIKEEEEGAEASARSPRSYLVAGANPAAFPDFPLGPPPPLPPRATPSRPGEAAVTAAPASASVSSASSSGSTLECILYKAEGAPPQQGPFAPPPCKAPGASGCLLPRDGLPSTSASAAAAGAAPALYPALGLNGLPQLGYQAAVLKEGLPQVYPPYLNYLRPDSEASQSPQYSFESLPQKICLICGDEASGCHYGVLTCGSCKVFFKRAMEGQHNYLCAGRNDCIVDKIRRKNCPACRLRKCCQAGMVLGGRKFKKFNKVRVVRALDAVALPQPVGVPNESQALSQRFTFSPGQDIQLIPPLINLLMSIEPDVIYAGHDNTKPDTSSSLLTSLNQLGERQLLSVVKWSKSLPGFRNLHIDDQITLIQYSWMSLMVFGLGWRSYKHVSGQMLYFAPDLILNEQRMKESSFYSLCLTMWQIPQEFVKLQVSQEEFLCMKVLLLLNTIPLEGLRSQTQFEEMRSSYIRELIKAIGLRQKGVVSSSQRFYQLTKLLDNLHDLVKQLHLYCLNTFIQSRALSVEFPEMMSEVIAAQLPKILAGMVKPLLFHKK
Outline: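 Using charcoal-stripped serum (2%) to limit endogenous steroids, PR-UAS-bla HEK 293T cells received compounds for 16 hr at 37C after 6 hr plating; beta-lactamase FRET fluorescence was recorded following 2 hr substrate loading at room temperature.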

[8] = qHTS assay to identify small molecule antagonists of the progesterone receptor (PR) signaling pathway - cell viability counter screen (AID 1346798); further: series mostly up to about 92 µM; nearly all actives have a fitted effect of over 50% in size
Outline: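 ATP content as viability readout: CellTiter-Glo luminescence, 30 min room temperature, in PR-UAS-bla HEK293T cells after 16 hr compound/R5020 treatment at 37C and 5% CO2.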

[9] = qHTS assay to identify small molecule antagonists of the TGF-beta/Smad signaling pathway - cell viability counter screen (AID 1346824); further: nearly all actives have a fitted effect of over 50% in size; further: potency means the concentration at half of the fitted maximal effect
Outline: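 SBE-bla HEK 293T cells were plated overnight at 37 C, then given compounds in DMSO plus TGF-beta1 (added as 0.25 ng/mL solution) for 5 hr. After the bla read, CellTiter-Glo was added to the same wells and luminescence read after 30 min at room temperature.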

[10] = qHTS assay to identify small molecule agonists of the TGF-beta/Smad signaling pathway - cell viability counter screen (AID 1346829); further: top concentration of the series differs between compounds; nearly all actives have a fitted effect of over 45% in size
Outline: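 CellTiter-Glo luminescence readout; SBE-bla HEK 293T cells, overnight plating, compound 5 hr at 37 C/5% CO2, then bla substrate 2 hr RT, then CellTiter-Glo 30 min RT.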

[11] = qHTS assay to identify small molecule agonists of the TGF-beta/Smad signaling pathway (AID 1346859; active means well fitted activation curve with a large enough effect in the signal ratio in the repeat runs, not every such curve was filed as active; the % refers to the signal ratio; further: series mostly up to about 77 µM)
Outline: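 Stable Smad binding element-beta-lactamase HEK 293T cells; 5 hr compound exposure at 37 C under 5% CO2; 2 hr room-temperature substrate step; fluorescence excited at 405 nm, collected at 460 nm and 530 nm.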

[12] = target: Androgen receptor (Homo sapiens) (UniProt P10275); test: qHTS assay to identify small molecule agonists of the androgen receptor (AR) signaling pathway in the presence of an antagonist (AID 1259381; calls by dose curve; further: nearly all actives have a fitted effect of over 15% in size)
Chain of Androgen receptor (Homo sapiens) (P10275 whole entry, looked up): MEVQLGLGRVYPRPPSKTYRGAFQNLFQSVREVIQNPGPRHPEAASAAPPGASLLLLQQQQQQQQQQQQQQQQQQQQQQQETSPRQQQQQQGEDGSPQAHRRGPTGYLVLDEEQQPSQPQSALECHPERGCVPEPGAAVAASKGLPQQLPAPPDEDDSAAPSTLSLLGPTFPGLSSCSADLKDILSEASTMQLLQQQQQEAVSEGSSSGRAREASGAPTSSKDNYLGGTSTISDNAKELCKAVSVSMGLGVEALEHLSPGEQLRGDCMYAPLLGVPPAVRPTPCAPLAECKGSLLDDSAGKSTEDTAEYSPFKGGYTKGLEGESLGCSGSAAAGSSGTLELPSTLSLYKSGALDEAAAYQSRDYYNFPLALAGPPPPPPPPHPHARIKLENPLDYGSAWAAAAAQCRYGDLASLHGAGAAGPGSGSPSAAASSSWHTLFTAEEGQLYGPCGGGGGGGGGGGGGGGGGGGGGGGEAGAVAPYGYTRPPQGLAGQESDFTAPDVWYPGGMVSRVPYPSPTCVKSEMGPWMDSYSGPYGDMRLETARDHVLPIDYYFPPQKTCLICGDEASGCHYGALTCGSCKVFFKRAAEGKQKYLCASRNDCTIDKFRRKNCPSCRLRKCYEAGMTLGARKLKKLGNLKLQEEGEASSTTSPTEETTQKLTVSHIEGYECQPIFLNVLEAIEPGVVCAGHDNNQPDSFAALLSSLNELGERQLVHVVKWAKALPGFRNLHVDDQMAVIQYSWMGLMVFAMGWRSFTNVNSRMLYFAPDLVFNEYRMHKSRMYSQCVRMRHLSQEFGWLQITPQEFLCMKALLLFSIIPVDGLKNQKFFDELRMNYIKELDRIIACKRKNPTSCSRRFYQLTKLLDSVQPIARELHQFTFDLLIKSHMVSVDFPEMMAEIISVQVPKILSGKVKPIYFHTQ
Outline: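 Agonist-mode confirmation run against 3.0 uM final nilutamide: compounds titrated at 15 concentrations onto MDA-kb2 MMTV-luciferase reporter cells. Luminescence measured with ONE-Glo following 16 hr incubation, 37C, 0% CO2.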

[13] = qHTS assay to identify small molecule agonists of the estrogen receptor alpha (ER-alpha) signaling pathway in the presence of an antagonist - cell viability counter screen (AID 1259386); further: nearly all actives have a fitted effect of over 30% in size; further: potency means the concentration at half of the fitted maximal effect
Outline: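 Compounds tested at 15 concentrations for 22 h at 37C alongside 10.0nM (final) ICI-182,780 antagonist, in VM7Luc4E2 cells grown in phenol red-free, charcoal-stripped medium. Viability read by CellTiter-Fluor fluorescence after 1 h reagent incubation.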

[14] = qHTS assay to identify small molecule agonists of the androgen receptor (AR) signaling pathway in the presence of an antagonist - cell viability counter screen (AID 1259379); further: nearly all actives have a fitted effect of over 25% in size; further: potency means the concentration at half of the fitted maximal effect
Outline: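 Cytotoxicity counter-screen run in the same wells as the nilutamide-challenged (3.0 µM final) AR agonist assay in MDA-kb2 cells. Compounds tested at 15 concentrations for 16 h, 37 °C without CO2; CellTiter-Fluor fluorescence read.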

[15] = target: Progesterone receptor (Homo sapiens) (UniProt P06401); test: qHTS assay to identify small molecule antagonists of the progesterone receptor (PR) signaling pathway (AID 1346795; active means well fitted inhibition curve with a large enough effect in the signal ratio in the repeat runs, not every such curve was filed as active; the % refers to the signal ratio; further: potency means the concentration at half of the fitted maximal effect)
Outline: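 Inhibition of R5020-induced (1 nM final) beta-lactamase reporter signal in PR-UAS-bla HEK293T cells was scored by FRET fluorescence after overnight (16 hr) compound treatment.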

[16] = qHTS assay to identify small molecule agonists of the progesterone receptor (PR) signaling pathway - cell viability counter screen (AID 1346799; calls by dose curve; further: nearly all actives have a fitted effect of over 45% in size; further: potency means the concentration at half of the fitted maximal effect)
Outline: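 Cytotoxicity in PR-bla HEK293T cells: 16 h compound, 37C; CellTiter-Glo added post-FRET read; luminescence after 30 min RT.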

[17] = target: Thyrotropin-releasing hormone receptor (Homo sapiens) (UniProt P34981); test: qHTS assay to identify small molecule antagonists of the thyrotropin-releasing hormone receptor (TRHR) signaling pathway (AID 1346877; active means well fitted inhibition curve with a large enough effect in the repeat runs, not every such curve was filed as active; further: series mostly up to about 51 µM)
Chain of Thyrotropin-releasing hormone receptor (Homo sapiens) (P34981 whole entry, looked up): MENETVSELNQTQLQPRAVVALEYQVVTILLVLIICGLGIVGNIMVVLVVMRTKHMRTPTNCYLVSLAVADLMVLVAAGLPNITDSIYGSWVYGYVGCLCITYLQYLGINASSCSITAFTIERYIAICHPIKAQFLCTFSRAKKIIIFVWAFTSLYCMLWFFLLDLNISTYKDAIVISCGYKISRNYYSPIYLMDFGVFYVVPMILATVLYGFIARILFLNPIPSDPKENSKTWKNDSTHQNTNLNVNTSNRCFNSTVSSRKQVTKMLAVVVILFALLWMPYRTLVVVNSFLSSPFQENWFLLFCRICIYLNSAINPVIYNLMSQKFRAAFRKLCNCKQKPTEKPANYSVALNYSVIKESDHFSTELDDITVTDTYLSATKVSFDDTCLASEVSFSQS
Outline: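 Antagonist mode: after a 5 min room-temperature compound exposure, cells were stimulated with 1 nM (final) TRH. Dye-loaded TRHR-HEK293 cells were used, and calcium-dependent fluorescence was followed for 3 min, with 15-point titrations run in triplicate.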

[18] = target: Thyrotropin-releasing hormone receptor (Homo sapiens) (UniProt P34981); test: qHTS assay to identify small molecule agonists of the thyrotropin-releasing hormone receptor (TRHR) signaling pathway (AID 1346891; calls by dose curve;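 further: HEK293 cells expressing TRHR with calcium dye readout; series mostly up to about 58 µM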)
Outline: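 In 1536-format, 1500 TRHR-Hek293 cells per well grew 18 h, took up calcium dye for 2 h at 37 °C, received compound, and were read kinetically; 15-point titrations, triplicates.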

[19] = target: Estrogen receptor beta (Homo sapiens) (UniProt Q92731); test: qHTS assay to identify small molecule agonists of the estrogen receptor beta (ER-beta) signaling pathway (AID 1259377; active means well fitted activation curve with a large enough effect in the signal ratio in the repeat runs, not every such curve was filed as active; the % refers to the signal ratio)
Chain of Estrogen receptor beta (Homo sapiens) (Q92731 whole entry, looked up): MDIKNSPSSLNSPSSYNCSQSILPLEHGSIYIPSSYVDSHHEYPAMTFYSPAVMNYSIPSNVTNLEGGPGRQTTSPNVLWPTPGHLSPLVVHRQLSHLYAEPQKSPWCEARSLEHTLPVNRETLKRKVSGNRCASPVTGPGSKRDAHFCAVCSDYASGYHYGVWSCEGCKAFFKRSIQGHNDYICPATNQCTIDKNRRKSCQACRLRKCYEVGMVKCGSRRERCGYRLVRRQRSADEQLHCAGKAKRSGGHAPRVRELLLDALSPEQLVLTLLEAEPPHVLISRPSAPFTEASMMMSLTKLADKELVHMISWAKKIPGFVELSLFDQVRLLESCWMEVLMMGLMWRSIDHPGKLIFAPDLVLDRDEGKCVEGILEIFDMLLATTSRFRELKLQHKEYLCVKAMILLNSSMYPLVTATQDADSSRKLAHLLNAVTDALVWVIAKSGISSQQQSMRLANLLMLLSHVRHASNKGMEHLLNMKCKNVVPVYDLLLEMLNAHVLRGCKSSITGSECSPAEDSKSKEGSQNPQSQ
Outline: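 In HEK293T cells bearing a UAS-beta-lactamase reporter under ER-beta control, DMSO-delivered compounds were incubated for 16 hr at 37C. Activity was detected as fluorescence 2 hours after LiveBLAzer B/G FRET substrate addition.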

[20] = target: Estrogen receptor beta (Homo sapiens) (UniProt Q92731); test: qHTS assay to identify small molecule antagonists of the estrogen receptor beta (ER-beta) signaling pathway (AID 1259378; active means well fitted inhibition curve with a large enough effect in the signal ratio in the repeat runs, not every such curve was filed as active; the % refers to the signal ratio)
Outline: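 ER-beta-UAS-bla HEK293T (GripTite) cells in 2% charcoal-stripped FBS medium were preincubated 6 hr at 37C, dosed with compound, then stimulated with 1 nM E2 (final) for 16 hr; beta-lactamase reporter read by B/G FRET fluorescence after 2 hr substrate loading.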

SMILES	Potency [1]	Potency [2]	Potency [3]	Potency [4]	Potency [5]	Potency [6]	Potency [7]	Potency [8]	Potency [9]	Potency [10]	outcome [11]	Potency [12]	Potency [13]	Potency [14]	Potency [15]	Potency [16]	Potency [17]	Potency [18]	Potency [19]	Potency [20]
CN1CCc2cc(Cl)c(O)cc2[C@H]2c3ccccc3CC[C@@H]21	inactive	15 µM (active)	inactive	inactive	inactive	inactive	inactive	inactive	inactive	inactive	inactive									
CCO/N=C(\CC)C1=C(O)CC(c2c(C)cc(C)cc2C)CC1=O (stereo not given)	5.45 µM (active)			inactive			inactive		inactive	inactive	inactive	inactive	inactive							
CSC(C)(C)/C=N/O	inactive		inactive	inactive	inactive	inactive	inactive	inactive	inactive	inactive	inactive		inactive	inactive	inactive	inactive	inactive	inactive		
[O]=[Cr](=[O])([OH])[O][Cr](=[O])(=[O])[OH]	1.95 µM (active) and 2.16 µM (active)	24.6 µM (active) and 54.4 µM (active)		inactive	inactive	inactive		inactive	27.8 µM (active) and 24.5 µM (active)			inactive				inactive				
CCC1(CC)C(=O)N=C(O)NC1=O		inactive	inactive	inactive			inactive	inactive	inactive		inactive		inactive	inactive	inactive	inactive	inactive	inactive	inactive	inactive
N#CCCl	inactive	25.4 µM (active)		inactive	inactive	inactive			inactive	inactive			inactive		inactive					
O=[N+]([O-])c1cccc2cccc([N+](=O)[O-])c12		inactive	inactive				inactive	inactive	inactive		inactive		inactive		27.4 µM (active)				inactive	
CC(C)(C)c1ccc(OP(=O)(Oc2ccccc2)Oc2ccccc2)cc1							inactive	inactive	inactive		inactive		inactive	inactive	21.8 µM (active)	inactive	inactive	inactive	inactive	
CN1CCc2cc3c(cc2C1O)OCO3 (stereo not given)		inactive	inactive					inactive	inactive	inactive					inactive	inactive	inactive	inactive		
C[N+]1(C)[C@@H]2CC[C@H]1CC(OC(=O)C(CO)c1ccccc1)C2 (stereo not given in full)		inactive	inactive		inactive		inactive		inactive	inactive			inactive	inactive	inactive	inactive			inactive	inactive
N#CSCc1ccccc1		inactive	inactive	inactive	inactive	inactive	inactive	inactive	inactive	inactive	inactive		inactive	inactive	inactive		inactive	inactive		inactive
CC(=O)[O-].CC(=O)[O-].CC(=O)[O-].[Cr+3]		inactive	inactive				inactive	inactive	inactive		inactive			inactive	inactive	inactive				
COc1ccc2c3c1O[C@H]1[C@H](O)CC[C@H]4[C@@H](C2)N(C)CC[C@@]341		inactive	inactive		inactive	inactive	inactive		inactive	inactive	inactive		inactive	inactive	inactive			inactive	inactive	inactive
O=C(N[C@H]1N=C(c2ccccc2F)c2cccc3c2N(CC3)C1=O)c1cc2ccccc2[nH]1					inactive	inactive	inactive	inactive	inactive	inactive	inactive		inactive	inactive	inactive	inactive	inactive	inactive	inactive	inactive
c1ccc(N=NNc2ccccc2)cc1			inactive	inactive	inactive	inactive	inactive	inactive	inactive		inactive		28.3 µM (active) and 27.3 µM (active)		56.4 µM (active) and 48.6 µM (active)	inactive	inactive	inactive		
Cc1ccccc1OP(=O)(Oc1ccccc1C)Oc1ccccc1C				inactive	inactive		inactive	inactive	inactive		inactive	inactive		inactive		inactive		inactive		
O=c1c2ccccc2c(=O)c2c1cc(Cl)c1[nH]c3c([nH]c12)c(Cl)cc1c(=O)c2ccccc2c(=O)c13		inactive	inactive	inactive	inactive		inactive	inactive	inactive	inactive	inactive		inactive	inactive	inactive	inactive	inactive			
COC(=O)C(C)N(C(=O)c1ccco1)c1c(C)cccc1C (stereo not given)		inactive			inactive	inactive	inactive	inactive	inactive	inactive			inactive			inactive			inactive	inactive
CCOP(=O)(OCC)Oc1nc(Cl)c(Cl)cc1Cl		8.58 µM (active)						inactive	inactive	inactive	inactive	inactive			5.42 µM (active)		inactive			
Oc1ccc(Cl)c(Cl)c1			inactive	inactive	inactive		inactive	inactive	inactive		inactive				26.9 µM (active)	inactive	inactive	inactive		
CO/N=C(/C1=NOCCO1)c1ccccc1Oc1ncnc(Oc2ccccc2Cl)c1F		21.7 µM (active)	inactive				inactive			inactive	inactive		27.3 µM (active)	15.3 µM (active)	27.3 µM (active)		inactive	inactive		
C[C@H]1[C@H](c2ccc(Cl)cc2)SC(=O)N1C(=O)NC1CCCCC1			inactive	inactive	inactive		inactive			inactive		inactive			13.7 µM (active)		inactive			inactive
NC1CCC(CC2CCC(N)CC2)CC1 (stereo not given)		inactive	inactive	inactive			inactive		inactive	inactive	inactive			60.1 µM (active)	inactive	26.8 µM (active)		inactive		
